Laboratory results from paper PMC12136788.
In all, about 24,000 sequences were measured (“enrichment r”: median about 0.99, highest 2% from about 3.7 on). The list comes from a sample in which the highest values are over-represented; it also holds similar and randomly drawn sequences.

B1: 12963335_12971236_673_CDS_ENSG00000085415_ENST00000262124|human|control|control (ssRNA)
RNA: GGGAGUUCUACAGUCCGACGAUCAUAUUCAAAAAUCUGAACCUUGGCCAUUGCGUUGGGGCUACUGUCAUCACUUCCUACGGCGAUCAUGGGGGAAUGAGCACGAGAGCUUGAAGGGUUCCAAGAAAUACAACUACAGCUUAGCAACAGAGGAUUGAGCAUCA
B2: chr1:154966221:154966222:+_ENSMUSG00000042751_ENSMUST00000043313|mus_mus|FALSE|FALSE (ssRNA)
RNA: GGGAGUUCUACAGUCCGACGAUCUGCAACUCGAAUGCAGUUUUUAUUGAGUUGACUUCCAUAAAGCAAAUCUCACUCUUAAAUUAGCAGAUAUGAUUUUUUAAAAAAUUAAAAAAAAAAAAGCUUCCUCCUCCCCAUUCCAACCAACAGAGGAUUGAGCAUCA
B3: chr16:67134085:67134086:+_ENSG00000067955_ENST00000412916|hu_mus|FALSE|FALSE (ssRNA)
RNA: GGGAGUUCUACAGUCCGACGAUCGAAUUGACCAUGUCAGUUUUUAAAAUUUUCUAAAAUAAUGCCAUUUUAUGAUAAAAUACAUUUUUGCAAAAAUUCAGAAAUGUAGUAACAUUUAAUGAAUACGACCACGGAAAGUAUUGUCAACAGAGGAUUGAGCAUCA
B4: chr16:67134085:67134086:+_ENSG00000067955_ENST00000412916|hu_hu|FALSE|FALSE (ssRNA)
RNA: GGGAGUUCUACAGUCCGACGAUCCUGAAUUGACUGUGUCAGUUUUUCACCCUUUAAAAUAAUGCCAUUUAAUGAUAAAAUACAUUUUUCAAAAAUUCAGAAAUGUAGUAACAUUUAAUAAAUGUGACCAUGAAAAAUAUUUGUCAACAGAGGAUUGAGCAUCA
B5: chr5:6374476:6374477:-_ENSG00000133398_ENST00000255764|hu_mus|FALSE|FALSE (ssRNA)
RNA: GGGAGUUCUACAGUCCGACGAUCUAGGCUUUUAAAUUUCUUCAUUGUGUCGAUCUUGCCCUUGACUUGCUCGUUUUUAGCUAGAGCCCUCUCCAGGCAUUCUUUGGUGUAGAGCUGGGGAUUCCGACCUUGAUCAAUGUAUUCCAACAGAGGAUUGAGCAUCA
B6: 117884203_117884323_1758_3pUTR_ENSG00000047932_ENST00000052569|human|control|control (ssRNA)
RNA: GGGAGUUCUACAGUCCGACGAUCAAAUUGCUUUACAUGCAAUAGCUAAUUAUGGUCUACCACAGAAAACAGGGUGUUUUAUGCAUUGAGAAUUGUUCACAUGAAGCCCUGAGGUACCCGCCUUUCAUUUAGGCAACAAACAGCCAACAGAGGAUUGAGCAUCA

The binders below were run against T1, UNK ZnF1-3 (human, UniProt Q9C0B0 31-174) (assay: nsRBNS (natural sequence RNA bind-n-seq); RBNS binding buffer (assumed for nsRBNS): 25 mM Tris pH 7.5, 150 mM KCl, 3 mM MgCl2, 0.01% Triton X-100, 500 ug/ml BSA, 20 U/ml SUPERase-In, 4 C; UNK is unkempt and MSI1 is Musashi-1; names of the RNAs are library labels; protein concentration not given here; high values mean tight binding).
T1 sequence: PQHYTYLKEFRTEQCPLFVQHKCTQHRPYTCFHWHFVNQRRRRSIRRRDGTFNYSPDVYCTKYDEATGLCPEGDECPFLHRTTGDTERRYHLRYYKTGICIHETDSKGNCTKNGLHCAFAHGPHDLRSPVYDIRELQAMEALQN

Binder | binding signal
B1 | 2.14 enrichment R
B2 | 3.32 enrichment R
B3 | 4.09 enrichment R
B4 | 0.889 enrichment R
B5 | 0.465 enrichment R
B6 | 1.15 enrichment R
